Results with a measured potency or affinity are listed apart. Inconclusive results are not listed. Active and inactive are the calls of the source. Unless noted, how the calls were made is not given here.
What was measured:
[1] = RMG-1 ovarian cancer cell viability loss – cherry-pick, dose response (AID 687029;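 active means signal drop whose fitted half-maximal concentration is at most twice the top valid dose, in every test run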;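 further: cells exposed to compound for 96 hours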); details: RMG-1 viability, CellTiterGlo ATP luminescence, 96 h; series mostly up to 35 µM
[2] = IOSE-T80 viability loss, PAX8-independent line – cell-based, cherry-pick, selectivity assay for PAX8 inhibitor project, dose response (AID 687032;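 active means fitted half-maximal concentration for viability loss no higher than twice the top valid dose, in every repeat run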;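 further: cells exposed to compound for 96 h before reading; 0% = neutral control wells and -100% = 2 µM mitoxantrone kill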); details: CellTiterGlo ATP luminescence, 96 h; series mostly up to 35 µM
[3] = CMV-driven luciferase expression suppression in HEK293 – cell-based, luminescence, dry powder, counter-screen for Pax8 inhibitor project, dose response (AID 743020;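 active means signal-lowering compounds whose fitted half-maximal concentration is at or below twice the top tested dose in every run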;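 further: HEK293 cells stably expressing the CMV luciferase reporter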); details: HEK293 CMV-luciferase reporter, SteadyGlo luminescence, 24 h; series mostly up to 35 µM
[4] = general cell-killing toxicity readout – plate reader, dry powder samples, cytotoxicity control for PAX8 inhibitor project, dose response (AID 743021); details: cell line, non-specific cytotoxicity counter-screen; series mostly up to 35 µM
[5] = IGROV1 cell killing – plate reader, dry powder samples, PAX8 inhibitor project, dose response (AID 743043); details: IGROV1 ovarian cancer cell cytotoxicity; series mostly up to 35 µM;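 further: more negative means fewer viable cells or more cytotoxicity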
[6] = OVCAR-3 cell viability loss – plate reader, dry powder samples, PAX8 inhibitor project, dose response (AID 743044); details: NIH:OVCAR-3 ovarian cancer cell viability; max activity: at 35 µM, stronger effect = lower value unless noted; series mostly up to 50 µM
[7] = toxicity toward immortalized ovarian surface epithelium – cell-based, plate reader, dry powder samples, cytotoxicity control for PAX8 inhibitor project, dose response (AID 743045); details: IOSE-T80 ovarian epithelial cells; series mostly up to 35 µM;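 further: 0% = neutral control median and -100% = positive control median; more negative values mean more cell killing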
[8] = A2780 cell killing – plate reader, dry powder samples, cytotoxicity control, dose response (AID 743046); details: A2780 ovarian cancer cytotoxicity; series mostly up to 35 µM;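 further: 0% = neutral control wells and -100% = cytotoxic reference compound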

Measured: max activity

CC1=C(C(=O)OC2CCCCC2)C(c2cccnc2)n2ncnc2N1 (centres undefined)
inactive: [1] | [2] | [3] | [4]

C[C@H](CO)N1C[C@H](C)[C@@H](CN(C)Cc2ccncc2)Oc2ccc(NC(=O)Nc3ccc(C(F)(F)F)cc3)cc2CC1=O
inactive: [1] | [2] | [3] | [4]

COc1ccc(S(=O)(=O)Nc2ccc3c(c2)C(=O)N([C@H](C)CO)C[C@H](C)[C@@H](CN(C)S(=O)(=O)c2ccc(C)cc2)OCCCC[C@H](C)O3)cc1
inactive: [1] | [2] | [3] | [4]

Cn1c(CCN2CCN(c3ccccn3)CC2)nc2cc(NS(=O)(=O)c3ccc(Cl)cc3)ccc21
inactive: [1] | [2] | [3] | [4]

CCCCCCN1C[C@@H](n2cc(-c3ccc(F)cc3)nn2)[C@H](O)C[C@@H]1c1ccc(Cl)cc1
inactive: [1] | [2] | [3] | [4]

Cc1cccc(NC(=O)CC23CC4CC(C2)CC(n2nnc(C)n2)(C4)C3)c1
inactive: [1] | [2] | [3] | [4]

CC(C)c1ccc(/C=C(\c2nc3ccccc3[nH]2)S(=O)(=O)c2ccccc2)cc1
inactive: [1] | [2] | [3] | [4]

CCC(=O)Oc1ccc2c(C)cc(=O)oc2c1C(=O)c1ccccc1
inactive: [1] | [2] | [3] | [4]

O=C(CCCN1C(=O)/C(=C/c2cccc(Br)c2)SC1=S)Nc1cccnc1
inactive: [1] | [2] | [3] | [4]

COc1cccc(S(=O)(=O)N(C)C[C@H]2OCc3ccccc3-c3c(n(C)c4ccccc34)C(=O)N([C@H](C)CO)C[C@H]2C)c1
inactive: [1] | [2] | [3] | [4] | [5] | [6] 28.2% [at 2.1 µM, stronger effect = lower value] | [7]

O=C(Nc1cccc(C2=NCCN2)c1)Nc1cccc(C2=NCCN2)c1
inactive: [1] | [2] | [3] | [4]

COc1ccc(CN2[C@H](CO)[C@H]3c4ccccc4NC[C@H]32)cc1
inactive: [1] | [2] | [3] | [4] | [5] | [6] 26.6% [at 0.5 µM, stronger effect = lower value] | [7] | [8]

COc1ccccc1C#Cc1ccc2c(c1)O[C@H](CN(C)Cc1cccnc1)[C@H](C)CN([C@H](C)CO)S2(=O)=O
inactive: [1] | [2] | [3] | [4] | [5] | [6] -36.9% | [7] | [8]

C[C@@H]1CN([C@H](C)CO)C(=O)c2cc(NS(=O)(=O)c3cccs3)ccc2O[C@@H](C)CCCCO[C@H]1CN(C)Cc1ccc(C(F)(F)F)cc1
inactive: [1] | [2] | [3] | [4] | [5] | [6] -10.6% [at 16 µM, stronger effect = lower value] | [7] | [8]

Cc1ccccc1-c1ccc2c(c1)O[C@H](CN(C)C(=O)Nc1ccc(C(F)(F)F)cc1)[C@H](C)CN([C@H](C)CO)S2(=O)=O
inactive: [1] | [2] | [3] | [4] | [5] | [6] -27.3% | [7]

CN1c2ccc(-c3ccccc3)cc2[C@@H]2[C@@H](CCN2C(=O)NC2CCCCC2)[C@@H]1CO
inactive: [1] | [2] | [3] | [4] | [5] | [6] 7.48% [at 0.26 µM, stronger effect = lower value] | [7] | [8]

C[C@@H]1CCCCO[C@@H](CN(C)Cc2ccccc2)[C@@H](C)CN([C@@H](C)CO)C(=O)c2cc(NS(=O)(=O)c3ccc(Cl)cc3)ccc2O1
inactive: [1] | [2] | [3] | [4] | [5] | [6] 29.1% [at 0.26 µM, stronger effect = lower value] | [7]

C[C@H](CO)N1C[C@H](C)[C@@H](CN(C)Cc2ccc(Cl)c(Cl)c2)OCCCC[C@H](C)Oc2ccc(NS(=O)(=O)c3ccc(Cl)cc3)cc2C1=O
inactive: [1] | [2] | [3] | [4] | [5] | [6] -25.3% | [7]

C[C@H](CO)N1C[C@H](C)[C@@H](CN(C)Cc2ccc(Cl)c(Cl)c2)OCCCC[C@H](C)Oc2ccc(NS(=O)(=O)c3ccc(F)cc3)cc2C1=O
inactive: [1] | [2] | [3] | [4] | [5] | [6] -28.3% | [7]

O=C(NCc1cccnc1)/C(=C\c1ccc(-c2ccc(Cl)c(Cl)c2)o1)S(=O)(=O)c1ccccc1
inactive: [1] | [2] | [3] | [4]

C[C@@H]1CN([C@H](C)CO)C(=O)c2c(c3ccccc3n2C)-c2ccccc2CO[C@@H]1CN(C)S(=O)(=O)c1ccc(C(F)(F)F)cc1
inactive: [1] | [2] | [3] | [4] | [5] | [6] -18.1% [at 16 µM, stronger effect = lower value] | [7] | [8]

O=C(C[C@@H]1CC[C@H]2[C@@H](COC[C@@H](O)CN2Cc2cccc(C(F)(F)F)c2)O1)NCc1ccc(F)cc1
inactive: [1] | [2] | [3] | [4] | [5] | [6] 13.4% [at 2.1 µM, stronger effect = lower value] | [7] | [8]

O=C(NCC1CCCO1)C(=Cc1cccc([N+](=O)[O-])c1)C(=O)NCC1CCCO1 (centres undefined)
inactive: [1] | [2] | [3] | [4]

COc1ccc(NC(=O)Nc2ccc3c(c2)C(=O)N([C@H](C)CO)C[C@@H](C)[C@@H](CN(C)C(=O)Cc2ccccc2)OCCCC[C@H](C)O3)cc1
inactive: [1] | [2] | [3] | [4] | [5] | [6] -34.5% | [7]

O=C(C[C@@H]1CC[C@H]2[C@@H](COC[C@H](O)CN2C(=O)Nc2ccc(Cl)c(Cl)c2)O1)NCc1ccc(Cl)cc1
inactive: [1] | [2] | [3] | [4] | [5] | [6] -36.1% | [7]

C[C@@H]1CCCCO[C@@H](CN(C)Cc2ccc(Cl)c(Cl)c2)[C@H](C)CN([C@@H](C)CO)C(=O)c2cc(NS(=O)(=O)c3ccccc3)ccc2O1
inactive: [1] | [2] | [3] | [4] | [5] | [6] -34.1% [at 0.26 µM, stronger effect = lower value] | [7] | [8]

COc1ccc2c(c1)C(C)=CC(C)(C)N2S(=O)(=O)c1ccc(Br)cc1
inactive: [1] | [2] | [3] | [4] | [5]

COc1ccc(-c2ccc3c(c2)[C@@H]2[C@@H](CCN2C(=O)C2CCCC2)[C@H](CO)N3C)cc1
inactive: [1] | [2] | [3] | [4] | [5] | [6] -19.3% [at 18 µM, stronger effect = lower value] | [7] | [8]

Cc1ccc(S(=O)(=O)Nc2ccc3c(c2)C(=O)N([C@H](C)CO)C[C@@H](C)[C@H](CN(C)S(=O)(=O)c2ccccc2)OCCCC[C@H](C)O3)cc1
inactive: [1] | [2] | [3] | [4] | [5] | [6] -31.1% | [7]

C[C@H](CO)N1C[C@H](C)[C@@H](CN(C)Cc2ccccc2)OCCCC[C@H](C)Oc2ccc(NC(=O)Nc3ccc(C(F)(F)F)cc3)cc2C1=O
inactive: [1] | [2] | [3] | [4]

COc1ccc(C(=O)N/N=C/c2ccc(OC)c(CN3CCN(c4ccc(F)cc4)CC3)c2)cc1
inactive: [1] | [2] | [3] | [4]

C[C@@H]1CCCCO[C@H](CN(C)Cc2ccc(C(F)(F)F)cc2)[C@@H](C)CN([C@@H](C)CO)C(=O)c2cc(NS(=O)(=O)c3ccc(Cl)cc3)ccc2O1
inactive: [1] | [2] | [3] | [4] | [5] | [6] -151% | [7]

COc1cccc(S(=O)(=O)N(C)C[C@@H]2OCc3ccccc3-c3c(n(C)c4ccccc34)C(=O)N([C@@H](C)CO)C[C@@H]2C)c1
inactive: [1] | [2] | [3] | [4] | [5] | [6] 23.2% [at 2.1 µM, stronger effect = lower value] | [7] | [8]

C[C@H](CO)N1C[C@H](C)[C@H](CN(C)S(=O)(=O)c2ccc(F)cc2)OCCCC[C@H](C)Oc2ccc(NC(=O)Nc3ccc(F)cc3)cc2C1=O
inactive: [1] | [2] | [3] | [4] | [5] | [6] -19% [at 16 µM, stronger effect = lower value] | [7] | [8]

COc1ccc2c3c(n(C)c2c1)[C@H](CO)N(C(=O)Nc1ccc(F)cc1)CC31CCN(S(=O)(=O)c2cccc(C)c2)CC1
inactive: [1] | [2] | [3] | [4] | [5] | [6] -14.5% | [7]

C[C@@H]1CN([C@@H](C)CO)C(=O)c2cc(NC(=O)Nc3ccc(C(F)(F)F)cc3)ccc2O[C@@H](C)CCCCO[C@H]1CN(C)C(=O)c1ccccc1
inactive: [1] | [2] | [3] | [4] | [5] | [6] 12.6% [at 0.26 µM, stronger effect = lower value] | [7]

C[C@@H]1CN([C@@H](C)CO)C(=O)c2cc(NC(=O)Nc3ccc(C(F)(F)F)cc3)ccc2O[C@@H](C)CCCCO[C@@H]1CN(C)Cc1ccc2c(c1)OCO2
inactive: [1] | [2] | [3] | [4] | [5] | [6] -5.57% [at 16 µM, stronger effect = lower value] | [7]

COc1ccc(-c2ccc3c(c2)[C@@H]2[C@@H](CCN2C(=O)NC2CCCCC2)[C@@H](CO)N3C)cc1
inactive: [1] | [2] | [3] | [4] | [5] | [6] -44.1% [at 9 µM, stronger effect = lower value] | [7]

C[C@H](CO)N1C[C@H](C)[C@H](CN(C)S(=O)(=O)c2ccccc2)OCCCC[C@H](C)Oc2ccc(NS(=O)(=O)c3ccc(Cl)cc3)cc2C1=O
inactive: [1] | [2] | [3] | [4] | [5] | [6] -18.9% | [7]

From PubChem BioAssay
